For some of these results: Entries with a potency or affinity are not part of this list.
Legend:
Design in all cases: scale not given: direction of the effect not stated beside the values
[1] = target: Protein translocase subunit SecA (Escherichia coli (strain K12)) (UniProt P10408); test: Assay to Identify E. coli SecA ATPase Inhibitors; format: functional; conditions: 30 µM
[2] = target: T1, Ubiquitin-activating enzyme e1, putative (Leishmania donovani (strain BPK282A1)) (UniProt E9BSI1); test: Leishmania donovani Ubiquitin Activating Enzyme (LdE1); format: functional; conditions: 30 µM
T1 sequence (whole entry): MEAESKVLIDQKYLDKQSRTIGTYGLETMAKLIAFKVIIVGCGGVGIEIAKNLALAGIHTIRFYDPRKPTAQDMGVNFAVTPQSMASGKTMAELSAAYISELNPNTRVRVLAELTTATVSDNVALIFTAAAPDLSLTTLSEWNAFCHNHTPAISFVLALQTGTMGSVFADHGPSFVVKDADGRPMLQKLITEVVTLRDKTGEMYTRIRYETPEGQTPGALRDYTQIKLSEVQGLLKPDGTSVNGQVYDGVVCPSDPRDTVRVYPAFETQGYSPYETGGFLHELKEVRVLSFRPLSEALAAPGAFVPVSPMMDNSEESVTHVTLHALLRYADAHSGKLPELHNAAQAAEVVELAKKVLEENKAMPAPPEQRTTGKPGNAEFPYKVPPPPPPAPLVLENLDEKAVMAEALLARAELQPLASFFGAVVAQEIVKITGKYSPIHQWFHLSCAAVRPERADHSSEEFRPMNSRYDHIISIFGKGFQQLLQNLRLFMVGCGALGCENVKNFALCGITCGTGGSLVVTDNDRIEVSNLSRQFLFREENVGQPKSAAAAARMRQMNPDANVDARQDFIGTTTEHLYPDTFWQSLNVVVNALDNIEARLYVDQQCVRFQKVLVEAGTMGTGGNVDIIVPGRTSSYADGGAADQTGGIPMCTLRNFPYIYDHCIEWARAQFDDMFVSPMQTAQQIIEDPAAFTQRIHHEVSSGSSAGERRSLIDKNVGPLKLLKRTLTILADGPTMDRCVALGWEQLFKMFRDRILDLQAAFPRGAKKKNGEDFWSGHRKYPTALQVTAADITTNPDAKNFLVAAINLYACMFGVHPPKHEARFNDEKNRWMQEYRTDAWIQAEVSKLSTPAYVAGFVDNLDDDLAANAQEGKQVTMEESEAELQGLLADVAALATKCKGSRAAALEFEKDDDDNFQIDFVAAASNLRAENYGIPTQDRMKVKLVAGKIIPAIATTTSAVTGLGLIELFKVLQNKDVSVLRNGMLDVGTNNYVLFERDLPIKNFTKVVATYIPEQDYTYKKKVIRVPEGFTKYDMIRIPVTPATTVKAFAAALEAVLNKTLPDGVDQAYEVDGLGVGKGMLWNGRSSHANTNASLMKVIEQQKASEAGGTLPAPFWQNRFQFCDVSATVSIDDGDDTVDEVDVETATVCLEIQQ

[3] = target: Sialic acid-binding Ig-like lectin 9 (Homo sapiens) (UniProt Q9Y336); test: Hs-Siglec9 ALPHAscreen SOP 20170721; conditions: 10 µM
Trypanosoma cruzi = test: Trypanosoma cruzi phosphomannomutase and mannose-1-phosphate guanylyltransferase assay; format: functional; conditions: 10 µM
[4] = target: T2, Arginase-2, mitochondrial (Homo sapiens) (UniProt P78540); test: in vitro enzyme assay to detect the production of urea directly proportional to the activity of Arginase II; format: functional; conditions: 33.3 µM; further: in the data most compounds retested in dose-response had high values
T2 sequence (whole entry): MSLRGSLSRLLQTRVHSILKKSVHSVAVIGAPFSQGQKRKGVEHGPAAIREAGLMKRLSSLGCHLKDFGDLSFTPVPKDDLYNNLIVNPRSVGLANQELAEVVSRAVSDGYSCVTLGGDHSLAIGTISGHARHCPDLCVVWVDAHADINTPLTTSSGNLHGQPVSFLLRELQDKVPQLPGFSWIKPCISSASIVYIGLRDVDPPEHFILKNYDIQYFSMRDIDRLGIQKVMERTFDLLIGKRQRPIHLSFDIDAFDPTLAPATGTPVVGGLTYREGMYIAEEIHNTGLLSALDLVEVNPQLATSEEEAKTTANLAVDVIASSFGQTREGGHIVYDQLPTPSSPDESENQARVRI

[5] = target: T3, Proteasome subunit beta (Trypanosoma cruzi) (UniProt O96673); test: Trypanosoma cruzi proteasome chymotrypsin-like activity (TcProtChymo) assay.; further: in the data most compounds retested in dose-response had high values; format: functional; conditions: 9.37 µM
T3 sequence (whole entry): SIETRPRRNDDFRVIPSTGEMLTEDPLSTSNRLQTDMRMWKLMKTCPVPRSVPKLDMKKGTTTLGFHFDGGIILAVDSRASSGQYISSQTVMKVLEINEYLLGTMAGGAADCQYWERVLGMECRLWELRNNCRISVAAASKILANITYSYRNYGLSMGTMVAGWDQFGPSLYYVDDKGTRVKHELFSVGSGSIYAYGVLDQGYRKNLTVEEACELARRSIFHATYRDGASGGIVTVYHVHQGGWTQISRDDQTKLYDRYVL

Homo sapiens = species on record: Homo sapiens; test: To identify inhibition of the IFN signalling (Jak-Stat) pathway via expression of an eGFP reporter gene under the control of an IFN-stimulated response element (ISRE) containing MxA promoter.; format: functional; conditions: 30 µM
[6] = target: T4, Tyrosyl-tRNA synthetase, putative (Trypanosoma cruzi (strain CL Brener)) (UniProt Q4DSP6); test: Trypanosoma cruzi tyrosyl tRNA synthetase (TcYRS) _High Tyrosine SOP; format: functional; conditions: 30 µM; further: in the data most compounds retested in dose-response had high values
T4 sequence (whole entry): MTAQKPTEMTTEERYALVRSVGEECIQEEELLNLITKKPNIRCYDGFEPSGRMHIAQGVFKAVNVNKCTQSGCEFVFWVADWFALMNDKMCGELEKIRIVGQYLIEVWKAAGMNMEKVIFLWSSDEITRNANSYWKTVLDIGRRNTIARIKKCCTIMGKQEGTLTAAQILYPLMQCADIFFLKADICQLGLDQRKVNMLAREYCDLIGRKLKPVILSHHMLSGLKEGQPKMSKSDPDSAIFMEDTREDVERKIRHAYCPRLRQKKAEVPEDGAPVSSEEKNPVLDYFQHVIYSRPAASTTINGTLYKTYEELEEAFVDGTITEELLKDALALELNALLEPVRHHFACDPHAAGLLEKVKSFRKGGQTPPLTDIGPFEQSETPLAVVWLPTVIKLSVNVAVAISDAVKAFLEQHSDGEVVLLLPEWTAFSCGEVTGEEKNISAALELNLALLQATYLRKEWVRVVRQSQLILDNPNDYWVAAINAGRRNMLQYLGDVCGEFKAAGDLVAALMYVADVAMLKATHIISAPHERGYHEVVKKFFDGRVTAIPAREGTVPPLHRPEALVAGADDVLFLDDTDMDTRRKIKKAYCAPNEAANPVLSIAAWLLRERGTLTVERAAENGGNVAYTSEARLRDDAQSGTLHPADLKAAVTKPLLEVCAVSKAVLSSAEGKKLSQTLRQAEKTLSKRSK

[7] = target: T4, Tyrosyl-tRNA synthetase, putative (Trypanosoma cruzi (strain CL Brener)); test: Trypanosoma cruzi tyrosyl tRNA synthetase (TcYRS) SOP; format: functional; conditions: 30 µM
[8] = target: Chromo domain-containing protein 1 (Saccharomyces cerevisiae (strain ATCC 204508 / S288c) (Baker's yeast)) (UniProt P32657); test: ScCHD-1 Enzyme Inhibition Assay; format: functional; conditions: 30 µM; further: in the data most compounds retested in dose-response had high values
Chromo domain-containing protein 1 (Saccharomyces cerevisiae (strain ATCC 204508 / S288c) (Baker's yeast)), sequence (P32657 whole entry, the tested form may be a part): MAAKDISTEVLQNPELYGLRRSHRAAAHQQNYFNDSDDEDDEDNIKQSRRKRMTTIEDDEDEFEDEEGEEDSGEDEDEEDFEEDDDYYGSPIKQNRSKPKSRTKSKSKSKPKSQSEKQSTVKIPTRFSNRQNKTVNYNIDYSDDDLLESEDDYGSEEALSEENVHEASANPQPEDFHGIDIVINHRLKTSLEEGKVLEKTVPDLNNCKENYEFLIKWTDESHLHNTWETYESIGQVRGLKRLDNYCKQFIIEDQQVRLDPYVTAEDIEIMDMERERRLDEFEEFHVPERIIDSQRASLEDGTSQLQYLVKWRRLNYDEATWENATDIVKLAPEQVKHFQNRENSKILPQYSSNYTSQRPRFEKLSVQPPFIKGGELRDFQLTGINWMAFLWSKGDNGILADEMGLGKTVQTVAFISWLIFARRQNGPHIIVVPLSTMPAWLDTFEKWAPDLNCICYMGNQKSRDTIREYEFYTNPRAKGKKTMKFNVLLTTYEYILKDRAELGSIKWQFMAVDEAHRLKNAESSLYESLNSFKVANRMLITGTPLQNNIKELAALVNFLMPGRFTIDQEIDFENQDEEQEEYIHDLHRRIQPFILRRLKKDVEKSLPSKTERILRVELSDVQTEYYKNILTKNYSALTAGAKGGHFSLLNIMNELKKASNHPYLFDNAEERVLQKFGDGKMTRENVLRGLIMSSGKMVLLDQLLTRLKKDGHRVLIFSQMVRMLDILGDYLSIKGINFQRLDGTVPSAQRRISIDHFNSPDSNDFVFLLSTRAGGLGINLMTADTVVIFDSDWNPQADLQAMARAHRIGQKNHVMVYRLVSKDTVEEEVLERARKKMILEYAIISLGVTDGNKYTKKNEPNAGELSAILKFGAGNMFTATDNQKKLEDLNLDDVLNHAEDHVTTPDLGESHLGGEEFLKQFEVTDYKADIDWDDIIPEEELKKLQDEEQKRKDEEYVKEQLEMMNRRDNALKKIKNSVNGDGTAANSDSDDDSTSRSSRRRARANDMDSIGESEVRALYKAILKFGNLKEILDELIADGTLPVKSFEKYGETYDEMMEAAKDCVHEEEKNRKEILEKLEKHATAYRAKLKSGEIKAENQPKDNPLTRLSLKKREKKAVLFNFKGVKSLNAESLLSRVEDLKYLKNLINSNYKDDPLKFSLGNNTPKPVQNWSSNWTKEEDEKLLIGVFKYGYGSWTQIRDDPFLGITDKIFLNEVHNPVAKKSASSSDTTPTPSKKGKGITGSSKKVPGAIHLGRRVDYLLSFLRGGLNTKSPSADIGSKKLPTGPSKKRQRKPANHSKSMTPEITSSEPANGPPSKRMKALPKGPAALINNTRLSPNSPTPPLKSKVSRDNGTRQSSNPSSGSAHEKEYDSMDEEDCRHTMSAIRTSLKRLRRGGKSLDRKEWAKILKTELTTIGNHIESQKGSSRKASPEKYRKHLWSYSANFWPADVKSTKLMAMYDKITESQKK

Sialic acid-binding Ig-like lectin 9 (Homo sapiens), sequence (Q9Y336 whole entry): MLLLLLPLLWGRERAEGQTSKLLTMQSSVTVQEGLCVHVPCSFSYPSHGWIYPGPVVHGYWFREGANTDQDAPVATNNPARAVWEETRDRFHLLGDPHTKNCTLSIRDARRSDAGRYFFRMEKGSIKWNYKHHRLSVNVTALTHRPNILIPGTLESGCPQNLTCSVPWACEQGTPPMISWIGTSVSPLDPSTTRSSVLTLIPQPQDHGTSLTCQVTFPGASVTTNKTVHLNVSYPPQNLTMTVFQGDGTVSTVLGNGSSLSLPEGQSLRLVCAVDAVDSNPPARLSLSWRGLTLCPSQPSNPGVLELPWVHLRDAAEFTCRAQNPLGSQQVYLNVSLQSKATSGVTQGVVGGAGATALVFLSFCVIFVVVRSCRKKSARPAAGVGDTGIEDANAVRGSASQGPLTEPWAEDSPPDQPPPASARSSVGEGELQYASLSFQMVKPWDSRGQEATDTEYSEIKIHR
Protein translocase subunit SecA (Escherichia coli (strain K12)), sequence (P10408 whole entry): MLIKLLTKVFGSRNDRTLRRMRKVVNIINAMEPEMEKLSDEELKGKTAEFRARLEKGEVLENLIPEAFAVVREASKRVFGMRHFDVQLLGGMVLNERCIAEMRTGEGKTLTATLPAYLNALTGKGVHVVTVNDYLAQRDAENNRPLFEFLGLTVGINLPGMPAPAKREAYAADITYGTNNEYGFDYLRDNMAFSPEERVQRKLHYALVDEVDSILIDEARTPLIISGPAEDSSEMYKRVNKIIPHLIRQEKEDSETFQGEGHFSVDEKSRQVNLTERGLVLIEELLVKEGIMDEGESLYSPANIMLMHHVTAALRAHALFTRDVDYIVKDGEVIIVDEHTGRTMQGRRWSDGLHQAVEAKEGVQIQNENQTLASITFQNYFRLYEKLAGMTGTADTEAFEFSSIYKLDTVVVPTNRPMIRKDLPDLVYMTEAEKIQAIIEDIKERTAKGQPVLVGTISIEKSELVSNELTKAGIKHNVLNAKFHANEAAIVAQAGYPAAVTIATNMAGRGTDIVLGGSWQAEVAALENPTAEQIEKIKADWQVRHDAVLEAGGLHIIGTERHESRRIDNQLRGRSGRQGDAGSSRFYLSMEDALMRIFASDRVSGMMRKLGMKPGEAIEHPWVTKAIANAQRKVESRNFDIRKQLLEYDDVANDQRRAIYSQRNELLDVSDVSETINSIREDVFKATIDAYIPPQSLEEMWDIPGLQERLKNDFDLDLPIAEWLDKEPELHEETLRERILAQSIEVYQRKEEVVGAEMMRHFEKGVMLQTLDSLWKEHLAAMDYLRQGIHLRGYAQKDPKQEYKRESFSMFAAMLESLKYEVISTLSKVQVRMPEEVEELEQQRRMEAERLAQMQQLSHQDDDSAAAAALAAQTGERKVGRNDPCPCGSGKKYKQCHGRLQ

Row | Structure (SMILES) | Percent Effect [1] [%] | Percent Effect [2] [%] | Percent Effect [3] [%] | Percent Effect (Trypanosoma cruzi) [%] | Percent Effect [4] [%] | Percent Effect [5] [%] | Percent Effect (Homo sapiens) [%] | Percent Effect [6] [%] | Percent Effect [7] [%] | Percent Effect [8] [%]
1 | CS(=O)(=O)N1CCC(NC(=O)COc2ccc(Cl)c(Cl)c2)CC1 | -0.592 | 15.6 | -0.737 | -2.24 | -2.66 | 3.86 | 10.2 | 13.7 | 28.2 | -8.55
2 | CCc1nc(C2CCCN2C(=O)c2cc(C3CC3)[nH]n2)no1 (stereo not given) | -3.71 | 5.33 | -4.76 | -5.02 | 1.77 | -1.44 | 12.6 | 3.68 | 5.13 | -6.15
3 | O=C(c1cc(C2CC2)on1)N1CCCC(n2cncn2)C1 (stereo not given) | -3.26 | 15.4 | -20 | 9.48 | -0.82 | 20.7 | 15.6 | 4.31 | 22.9 | 30.2
4 | Cc1ccc(CCN2CCC(N(C)Cc3noc(C4CC4)n3)C2)cc1 (stereo not given) | -0.729 | 10.3 | -7.58 | 0.0939 | 3.69 | 11.7 | -3.17 | 5.26 | 8.43 | -4.27
5 | CCc1noc(C(C)N2CCOCC2)n1 (stereo not given) | -7.21 | 10.7 | 7.7 | 0.602 | 0.887 | 5.85 | 5.17 | 6.84 | 5.13 | -8.94
6 | Cc1ccccc1CN(C)Cc1nc2c(cnn2C)c(=O)[nH]1 | -0.754 | 10.3 | -3.07 | 1.41 | -0.82 | 16.8 | 7.6 | 8.13 | 18.1 | -3.59
7 | Cc1occc1C(=O)NCc1ccc(N2CCCC(C(N)=O)C2)cc1 (stereo not given) | -2.46 | 8 | -3.46 | -3.61 | 10.6 | 13 | 16.5 | 2.63 | 7.69 | -9.94
8 | O=C1CC2(CCCCN2C(=O)c2ccsc2)CN1CC1CC1 (stereo not given) | -4.46 | 11.7 | 1.96 | 2.44 | 4.57 | 0.429 | -8.36 | 8.7 | 15 | -4.62
9 | COc1c(CNC2CCSc3ccc(F)cc32)c(C)nn1C (stereo not given) | 0.667 | 13 | 7.38 | -0.373 | -12.5 | 10.9 | 64.7 | 5.88 | 11.8 | -4.85
10 | c1cnn(CCNCc2csc(-c3ccsc3)n2)c1 | -6.54 | -12.8 | -10.8 | -5.92 | -1.23 | 20.6 | 24.6 | -6.22 | -1.21 | 0.287
11 | CN(C)c1ncccc1CNS(=O)(=O)c1ccccc1F | -0.976 | 15.6 | -3.68 | -3.17 | 2.66 | 13.3 | 19.8 | 4.9 | 11.8 | -9.97
12 | Cn1ccc(C(=O)NCc2ccc(N3CCCC3)nc2)cc1=O | -3.18 | 8 | 10.6 | 1 | 0 | 5.85 | 21.7 | 3.68 | 5.13 | -7.64
13 | Cc1ccccc1CC(=O)N(C)C1CCN(c2ccccn2)CC1 | -6.18 | 10.7 | 3.6 | 5.22 | -1.33 | 15 | 6.38 | 5.79 | 12.8 | -17.5
14 | O=C(NCc1nn(-c2ccccc2)c2c1CCC2)NC1CC1 | -4.01 | 2.56 | 9.31 | 0.469 | 2.05 | 2.65 | -3.46 | 1.44 | 8.43 | -1.68
15 | O=C(CCN1CCCN(c2nccs2)CC1)Nc1ccccc1 | -2.89 | 10.7 | -7.96 | -4.82 | -5.76 | 13.2 | 17.4 | -0.526 | -5.13 | -12
16 | NC(=O)Cn1cc(NC(=O)N2CCCC2)cn1 | 1.14 | 12.8 | -7.88 | -0.469 | 8.61 | 11.7 | 19.1 | 5.26 | 18.1 | -4.77

From ChEMBL document CHEMBL3988442, “University of Dundee, Small-Polar-MMV Screening Library” (2021)
